Experimental data: PubChem BioAssay (NCI)
About 83,000 compounds went through this panel and 20% of them were active in at least one assay; those are over-represented in the sample as a whole.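 Cell lines were cultured in 96-well plates, exposed to a single compound concentration, and assessed for percent growth 48 hours later.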 Values without a mark were called inactive. Activity calls are given as the source filed them. How the source made its calls: active means growth percent below 10; inactive means the rest.

Assays:
Test in all cases: NCI-60 one-dose screen, 48 h (100 = growth as untreated, 0 = no growth, -100 = all killed)
Settings in all cases: 10 µM unless noted
NCI-H23 lung = tested on: NCI-H23 lung
NCI-H226 lung = tested on: NCI-H226 lung
NCI-H322M lung = tested on: NCI-H322M lung
HOP-62 NSCLC = tested on: HOP-62 NSCLC
NCI-H460 lung = tested on: NCI-H460 lung
HOP-92 NSCLC = tested on: HOP-92 NSCLC
NCI-H522 lung = tested on: NCI-H522 lung
A549/ATCC NSCLC = tested on: A549/ATCC NSCLC
786-0 renal = tested on: 786-0 renal
COLO 205 colon = tested on: COLO 205 colon
DU-145 prostate = tested on: DU-145 prostate
K-562 leukemia = tested on: K-562 leukemia
MALME-3M melanoma = tested on: MALME-3M melanoma
MDA-MB-231 breast = tested on: MDA-MB-231 breast
SF-268 CNS = tested on: SF-268 CNS
SF-295 CNS = tested on: SF-295 CNS
SF-539 CNS = tested on: SF-539 CNS
UACC-257 melanoma = tested on: UACC-257 melanoma
M14 melanoma = tested on: M14 melanoma
RXF 393 renal = tested on: RXF 393 renal

Structure (SMILES) | growth (NCI-H23 lung) | growth (NCI-H226 lung) | growth (NCI-H322M lung) | growth (HOP-62 NSCLC) | growth (NCI-H460 lung) | growth (HOP-92 NSCLC) | growth (NCI-H522 lung) | growth (A549/ATCC NSCLC) | growth (786-0 renal) | growth (COLO 205 colon) | growth (DU-145 prostate) | growth (K-562 leukemia) | growth (MALME-3M melanoma) | growth (MDA-MB-231 breast) | growth (SF-268 CNS) | growth (SF-295 CNS) | growth (SF-539 CNS) | growth (UACC-257 melanoma) | growth (M14 melanoma) | growth (RXF 393 renal) [%]
CCCCCCCCCCCCCCCC[N+]1(CC)CCCC1 | -28.6% (active) | -9.79% (active) | 1.53% (active) | -49.7% (active) | -66.8% (active) | -29.1% (active) | -73.7% (active) | -63.1% (active) | -57.7% (active) | -90.4% (active) | -92.2% (active) | -34.9% (active) | -49.9% (active) | -61.6% (active) | -57% (active) | -70.1% (active) | -28.4% (active) | -46% (active) | -45% (active) | 
Cc1cc(Nc2nc(N3CCNCC3)nc3ccccc23)n[nH]1 | 96.4% | 86.5% | 91.1% | 109% | 93.4% | 80.2% | 76.4% | 80.8% | 76.1% | 90.8% | 119% | 81.5% | 80.4% | 103% | 90.6% | 88% | 79.4% | 87.1% | 92.5% | 
C#Cc1nc(Nc2cc(C)[nH]n2)c2ccccc2n1 | -19.4% (active) | -63.3% (active) | -18.2% (active) | -61.2% (active) | -36.7% (active) | -46.3% (active) | -72.7% (active) | -35.7% (active) | -60.7% (active) | -56.6% (active) | -80% (active) | 2.59% (active) | -70.8% (active) | -56% (active) | -86% (active) | -57.9% (active) | -44.5% (active) | -54.9% (active) | -23.6% (active) | 
CC(=O)Oc1cc2cnc3c4cc(OC(C)=O)c(OC(C)=O)cc4ccc3c2cc1OC(C)=O | 25.4% | 36.4% | 5.6% (active) | 28.7% | 9.99% (active) | 18.6% | -28.8% (active) | 25.5% | 18.9% | 78% | 16.6% | 6.46% (active) | 6.96% (active) | 26.3% | 12.2% | 13.9% | -10.8% (active) | 20.6% | 13.9% | 
Cc1noc(C)c1-c1cc(O)cc(C(O)c2ccccc2)c1 (stereo unspecified) | 68.1% | 65.5% | 47.6% | 47.2% | 67.2% | 25.6% | 22.1% | 55.4% | 54.8% | 37.1% | 87.5% | 42.1% | 60% | 62.4% | 71.5% | 42.5% | 62.5% | 40.4% | 56% | 
Cc1cc(Nc2nc(N3CCOCC3)nc3ccccc23)n[nH]1 | 80.5% | 57.7% | 65.8% | 78% | 68.9% | 60.7% | 40.2% | 53.3% | 49.9% | 65.4% | 75.2% | 56.3% | 66.4% | 84.9% | 63.8% | 73.4% |  | 76% | 45.8% | 
Cc1ccc(NC(=O)c2sc3nc4c(cc3c2N)C(=O)CCC4)cc1C | 32.7% | 80.2% | 42.5% | 23.5% | 7.88% (active) | 90.8% | -9.22% (active) | 19.5% | 37.4% | -25.2% (active) | 8.18% (active) | 11.7% | 48.8% | 35.3% | 42.7% | 8.72% (active) | -10.4% (active) | 54.2% | 8.39% (active) | 
Nc1cc2nc3ccccc3sc-2cc1=O | 50% | 84.4% | 93.8% | 63.9% | 75% | 101% | 66% | 27.3% | 97.7% | 104% | 21.5% | 28.5% | -7% (active) | 59.2% | 78.1% | 65.9% | 98% | 50.8% | 81.2% | 
Cc1csc2ccc(Cl)cc12 | 97.8% | 104% | 101% | 96.6% | 106% | 104% | 89% | 109% | 105% | 105% | 110% | 106% | 97.7% | 97% | 108% |  | 96.8% | 102% | 101% | 
CN1CCCCC1CCN1c2ccccc2Sc2ccc(Br)cc21 (stereo unspecified) | 77.4% | 89.9% | 59.1% | 85.7% | 64.9% | 45.5% | 62.9% | 67.5% | 55% | 51.5% | 77.9% | 2.32% (active) | 78.4% | 67.6% | 66.3% | 59.6% | 95.9% | 70.7% | 49.1% | 
Cc1ccc(C2CC3c4ccccc4C2C2CCCCN32)cc1 (stereo unspecified) | 93.6% | 95.9% | 84.1% | 98.6% | 104% | 85.4% | 72.6% | 89.9% | 92.7% | 74% | 108% | 72% | 85.6% | 109% | 90.1% | 78.4% | 91.4% | 59.9% | 94.5% | 
CCOC(=O)N1CCN(c2nc(Nc3cc(C)[nH]n3)c3ccccc3n2)CC1 | 65.8% | 34.8% | 88.5% | 49.6% | 23.1% | 31.3% | 10.4% | 34.4% | 44% | 14% | 47.5% | 17.4% | 77.6% | 63.7% | 42.6% | 36.5% | 46.8% | 65.7% | 61.6% | 
Cl/C(=N\Nc1ccccc1)c1ccccc1 | 91.4% | 91% | 75.4% | 96% | 106% | 97.9% | 72.8% | 85.4% | 102% | 98.4% | 101% | 89.5% | 86.4% | 89.7% | 92.8% | 87.7% | 103% | 75.2% | 106% | 
COc1cccc2c1C(=O)c1c(O)c3c(c(O)c1C2=O)C[C@@](O)(/C(C)=N/NC(=O)c1ccc(Cl)cc1)C[C@@H]3OC1CC(N)C(O)C(C)O1 (stereo partly specified) | -39.7% (active) | -39.4% (active) | -35.3% (active) | -17% (active) | -21.8% (active) | -6.16% (active) | -70.1% (active) | -32.8% (active) | -6.44% (active) | -81.4% (active) | -0.501% (active) | -19.5% (active) | -74.6% (active) | -1.48% (active) | -54.8% (active) | -60.4% (active) | -45.5% (active) | -57.1% (active) | -60% (active) | 
CN(C)CCOc1ccc(-c2nc3ccc(-c4nc5ccc(N6CCN(C)CC6)cc5[nH]4)cc3[nH]2)cc1 | 76.9% | 28.7% | 77.8% | 69.9% | 56% | 61.7% | 59.9% | 64.4% | 86.4% | 44.5% | 82.4% |  | 24.1% | 73.4% | 65.8% | 54.6% | 49.8% | 41.2% | 51.3% | 48.3
O=C1C=CC(=O)c2c1nc1n2CCCC1 | 39.2% | 95% | 29.8% | 80% | 24.6% | 132% | 72.5% | 41.6% | 93.3% | 33.2% | 63.2% |  | -71.2% (active) | 89.9% | 83.5% | 95.8% | 74.9% | 84.8% | 29.9% | 96.5
CCN(CC)c1ccc(CNc2cc(C)nc3ccc(OC)cc23)cc1 | 21.2% | 75.8% | -5.55% (active) | 102% | -39.4% (active) | 20.7% | 24.6% | 70.2% | 73.7% | -75.2% (active) | 58.7% | -35.6% (active) | -77.5% (active) |  | 72.7% | 16.5% | 76% | 18.7% | 48.8% | 77
